Test results taken from the supplement of paper PMC10849652.
Targets with a hit are over-represented here; the source holds about 7,900 in all. About 0.6% of all pairs of compound and target were hits. A number with no mark means an inactive call.

Key:
Assay in all cases: log2 fold change, soluble protein after heating vs DMSO (PISA); higher = thermal stabilisation; K562 cells, 10 uM, 30 min; active = over 0.2 and 3.5 SD of the protein, either way, in both replicates (recomputed)
[1] = compound: CC(=O)c1cnc2ccc(-c3cc(Cl)c(O)c(Cl)c3)nc2c1N[C@H]1CC[C@H](CN(C)C)CC1
Summary of the method: (§1)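 K562 cells at 2×10^6 cells/mL were given 10 μM compound for 30 min. Aliquots then went through 3 min of heating across 48°C-58°C, were pooled, and were extracted in PBS with 0.5% NP-40 at 4°C, and the supernatant after 21,000xg for 90 min was quantified by TMTpro 16plex LC-MS/MS with channel sums equalised. Thermal stability relative to control samples, from duplicates, is given as log2 fold change.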

ralimetinib = compound: CC(C)(C)Cn1c(N)nc2ccc(-c3[nH]c(C(C)(C)C)nc3-c3ccc(F)cc3)nc21 [ralimetinib]
Summary of the method: as §1

[2] = compound: CC(C)(O)CC(=O)NCCn1ccc2ncnc(Nc3ccc(Oc4cccc(C(F)(F)F)c4)c(Cl)c3)c21
Summary of the method: as §1

[3] = compound: CC(C)C1=C2N=C(C=C(N2N=C1)NCC3=CC=CC=C3)NCCCCCCN
Summary of the method: as §1

[4] = compound: CC(C)C[C@@H](C=O)NC(=O)[C@H](CC(C)C)NC(=O)[C@H](CC(C)C)NC(=O)OCc1ccccc1
Summary of the method: as §1

[5] = compound: CC1=C(C(CC(=O)N1)C2=CC=C(C=C2)C(F)(F)F)C(=O)NC3=C(C=C4C(=C3)C=NN4)F
Summary of the method: as §1

[6] = compound: CC1=C(C=C(C=C1)NC(=O)C2=CC(=CC=C2)C(C)(C)C#N)NC3=CC4=C(C=C3)N=CN(C4=O)C
Summary of the method: as §1

[7] = compound: CC1=C(C=C(C=C1)NC(=O)C2=CC(=CC=C2)N(C)C)NC(=O)C3=CC=C(C=C3)O
Summary of the method: as §1

[8] = compound: CC1=CC=C(C=C1)SC2=C3C=C(SC3=CN=C2)C(=O)N
Summary of the method: as §1

Nexturastat A = compound: CCCCN(Cc1ccc(C(=O)NO)cc1)C(=O)Nc1ccccc1 [Nexturastat A]
Summary of the method: as §1

[9] = compound: CCCS(=O)(=O)Nc1ccc(F)c(C(=O)c2c[nH]c3ncc(Cl)cc23)c1F
Summary of the method: as §1

[10] = compound: CCCc1cc(C)[nH]c(=O)c1CNC(=O)c1cc(-c2ccnc(N3CCN(C)CC3)c2)cc2c1cnn2C(C)C
Summary of the method: as §1

givinostat = compound: CCN(CC)Cc1ccc2cc(COC(=O)Nc3ccc(C(=O)NO)cc3)ccc2c1 [givinostat]
Summary of the method: as §1

barasertib = compound: CCN(CCCOc1ccc2c(Nc3cc(CC(=O)Nc4cccc(F)c4)[nH]n3)ncnc2c1)CCOP(=O)(O)O [barasertib]
Summary of the method: as §1

IRAK-1-4 Inhibitor I = compound: C1COCCN1CCN2C3=CC=CC=C3N=C2NC(=O)C4=CC(=CC=C4)[N+](=O)[O-] [IRAK-1-4 Inhibitor I]
Summary of the method: as §1

ibrutinib = compound: C=CC(=O)N1CCC[C@@H](n2nc(-c3ccc(Oc4ccccc4)cc3)c3c(N)ncnc32)C1 [ibrutinib]
Summary of the method: as §1

pinometostat = compound: CC(C)N(C[C@H]1O[C@@H](n2cnc3c(N)ncnc32)[C@H](O)[C@@H]1O)[C@H]1C[C@@H](CCc2nc3cc(C(C)(C)C)ccc3[nH]2)C1 [pinometostat]
Summary of the method: as §1

[11] = compound: CC1=C(C2=C(C=C1)C(=O)C3=CC=CC=C3N2CCCN)C
Summary of the method: as §1

[12] = compound: CC1=NC(=CC=C1)C2=C(N=C(N2)C(C)(C)C)C3=CC4=NC=CN=C4C=C3
Summary of the method: as §1

vemurafenib = compound: CCCS(=O)(=O)Nc1ccc(F)c(C(=O)c2c[nH]c3ncc(-c4ccc(Cl)cc4)cc23)c1F [vemurafenib]
Summary of the method: as §1

VDAC1 (UniProt C9JI87)
log2 fold change [1]: -0.091
log2 fold change (ralimetinib): -0.506
log2 fold change [2]: -0.052
log2 fold change [3]: 0.009
log2 fold change [4]: -0.013
log2 fold change [5]: 0.21
log2 fold change [6]: -0.03
log2 fold change [7]: -0.003
log2 fold change [8]: -0.034
log2 fold change (Nexturastat A): -0.093
log2 fold change [9]: -0.134
log2 fold change [10]: -0.053
log2 fold change (givinostat): -0.052
log2 fold change (barasertib): 0.071

TOM1 (UniProt O60784)
Sequence of UniProt O60784 (O60784 whole entry, looked up): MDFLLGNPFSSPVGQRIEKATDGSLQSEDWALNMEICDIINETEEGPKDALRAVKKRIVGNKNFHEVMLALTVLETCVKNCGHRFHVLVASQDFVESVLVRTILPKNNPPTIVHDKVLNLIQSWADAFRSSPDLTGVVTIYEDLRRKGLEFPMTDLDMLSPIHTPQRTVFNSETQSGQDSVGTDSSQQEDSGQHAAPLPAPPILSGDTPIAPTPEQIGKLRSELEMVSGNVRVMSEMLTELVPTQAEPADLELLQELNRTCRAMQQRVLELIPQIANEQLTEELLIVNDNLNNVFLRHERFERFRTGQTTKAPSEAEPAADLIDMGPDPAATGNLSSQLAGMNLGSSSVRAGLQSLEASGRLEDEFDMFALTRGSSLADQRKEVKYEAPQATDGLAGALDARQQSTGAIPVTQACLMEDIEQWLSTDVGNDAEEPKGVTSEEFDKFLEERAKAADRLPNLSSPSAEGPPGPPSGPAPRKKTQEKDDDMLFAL
log2 fold change (IRAK-1-4 Inhibitor I): 0.058
log2 fold change (ibrutinib): 0.093
log2 fold change [2]: -0.087
log2 fold change [3]: -0.22
log2 fold change (pinometostat): -0.032
log2 fold change [11]: -0.236
log2 fold change [6]: 0.058
log2 fold change [12]: -0.022
log2 fold change (Nexturastat A): 0.504 (active)
log2 fold change [10]: -0.015
log2 fold change (givinostat): -0.09
log2 fold change (barasertib): -0.039

XRCC1 (UniProt P18887)
Sequence of UniProt P18887 (P18887 whole entry, looked up): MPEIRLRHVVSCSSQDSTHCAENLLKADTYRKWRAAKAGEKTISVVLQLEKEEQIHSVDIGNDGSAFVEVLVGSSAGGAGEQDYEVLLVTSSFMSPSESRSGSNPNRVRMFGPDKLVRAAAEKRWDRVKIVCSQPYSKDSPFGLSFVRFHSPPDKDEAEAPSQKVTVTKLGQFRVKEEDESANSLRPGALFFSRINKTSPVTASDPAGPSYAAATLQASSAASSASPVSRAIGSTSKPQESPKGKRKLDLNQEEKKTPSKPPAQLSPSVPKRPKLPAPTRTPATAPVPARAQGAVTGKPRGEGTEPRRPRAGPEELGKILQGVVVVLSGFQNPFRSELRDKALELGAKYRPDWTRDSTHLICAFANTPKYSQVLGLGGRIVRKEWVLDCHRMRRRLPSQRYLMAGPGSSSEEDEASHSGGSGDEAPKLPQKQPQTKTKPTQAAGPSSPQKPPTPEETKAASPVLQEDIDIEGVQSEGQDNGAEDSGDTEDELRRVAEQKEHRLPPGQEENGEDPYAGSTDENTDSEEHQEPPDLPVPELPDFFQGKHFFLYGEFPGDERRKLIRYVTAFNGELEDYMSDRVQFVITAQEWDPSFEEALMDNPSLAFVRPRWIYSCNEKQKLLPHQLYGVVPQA
log2 fold change (IRAK-1-4 Inhibitor I): 0.13
log2 fold change [1]: 0.027
log2 fold change (ralimetinib): -0.115
log2 fold change [2]: -0.368
log2 fold change [3]: -0.066
log2 fold change [4]: 0.432
log2 fold change (pinometostat): 0.41
log2 fold change [11]: -0.047
log2 fold change [6]: 0.049
log2 fold change [7]: 0.063
log2 fold change [12]: -0.222
log2 fold change (Nexturastat A): 0.429
log2 fold change (givinostat): 0.01

TMEM8A (UniProt Q9HCN3)
Sequence of UniProt Q9HCN3 (Q9HCN3 whole entry, looked up): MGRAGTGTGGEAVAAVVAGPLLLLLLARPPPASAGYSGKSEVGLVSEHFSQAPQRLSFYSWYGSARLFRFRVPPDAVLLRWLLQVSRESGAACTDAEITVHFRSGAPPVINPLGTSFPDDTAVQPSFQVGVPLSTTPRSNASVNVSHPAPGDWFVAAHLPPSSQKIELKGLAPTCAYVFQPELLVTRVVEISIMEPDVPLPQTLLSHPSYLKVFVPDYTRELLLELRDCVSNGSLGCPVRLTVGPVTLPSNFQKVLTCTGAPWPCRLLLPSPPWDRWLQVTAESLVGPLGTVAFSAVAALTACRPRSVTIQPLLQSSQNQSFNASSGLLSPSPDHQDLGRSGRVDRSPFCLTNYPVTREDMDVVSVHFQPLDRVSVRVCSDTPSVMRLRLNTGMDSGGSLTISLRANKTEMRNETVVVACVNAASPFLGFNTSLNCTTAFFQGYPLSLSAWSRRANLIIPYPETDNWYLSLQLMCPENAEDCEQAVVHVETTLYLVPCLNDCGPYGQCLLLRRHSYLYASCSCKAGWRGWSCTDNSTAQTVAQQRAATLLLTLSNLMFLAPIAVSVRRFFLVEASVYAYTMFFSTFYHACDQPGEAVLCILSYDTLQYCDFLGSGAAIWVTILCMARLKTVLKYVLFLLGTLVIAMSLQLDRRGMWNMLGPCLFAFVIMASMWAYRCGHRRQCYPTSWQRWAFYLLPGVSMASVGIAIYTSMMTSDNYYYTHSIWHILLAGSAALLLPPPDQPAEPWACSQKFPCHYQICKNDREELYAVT
log2 fold change (ibrutinib): 0.06
log2 fold change (ralimetinib): -0.131
log2 fold change [3]: -0.445 (active)
log2 fold change [4]: -0.036
log2 fold change [5]: 0.007
log2 fold change [11]: 0.044
log2 fold change [6]: 0.101
log2 fold change [7]: 0.017
log2 fold change [8]: -0.047
log2 fold change (vemurafenib): -0.003
log2 fold change [9]: -0.073
log2 fold change [10]: -0.077
log2 fold change (givinostat): 0.014
log2 fold change (barasertib): -0.189

TVP23C (UniProt Q96ET8)
Sequence of UniProt Q96ET8 (Q96ET8 whole entry, looked up): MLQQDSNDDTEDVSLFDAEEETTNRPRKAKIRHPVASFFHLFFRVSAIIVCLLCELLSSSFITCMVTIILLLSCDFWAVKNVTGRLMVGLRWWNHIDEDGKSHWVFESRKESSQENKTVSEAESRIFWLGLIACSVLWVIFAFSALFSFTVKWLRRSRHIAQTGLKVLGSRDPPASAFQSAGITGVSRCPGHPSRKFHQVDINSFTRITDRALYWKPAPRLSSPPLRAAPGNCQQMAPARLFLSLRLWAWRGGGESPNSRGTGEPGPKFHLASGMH
log2 fold change [1]: 0.021
log2 fold change [3]: 0.011
log2 fold change [11]: 0.037
log2 fold change [8]: 0.024
log2 fold change (vemurafenib): -0.022
log2 fold change [9]: -0.178
log2 fold change [10]: -0.118
log2 fold change (givinostat): 0.043

UFM1 isoform 2 (UniProt P61960)
Sequence of UniProt P61960 (P61960 whole entry, looked up): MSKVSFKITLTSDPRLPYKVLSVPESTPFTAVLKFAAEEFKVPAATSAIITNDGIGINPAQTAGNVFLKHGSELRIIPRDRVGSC
log2 fold change (ibrutinib): 0.025
log2 fold change [1]: 0.052
log2 fold change [2]: 0.018
log2 fold change [3]: -0.013
log2 fold change [5]: 0.026
log2 fold change [11]: 0.035
log2 fold change [6]: 0.004
log2 fold change [8]: -0.01
log2 fold change (Nexturastat A): -0.36 (active)
log2 fold change (vemurafenib): -0.13
log2 fold change [9]: 0.001
log2 fold change [10]: 0.127
log2 fold change (givinostat): -0.146
log2 fold change (barasertib): 0.053

USP48 (UniProt Q86UV5)
Sequence of UniProt Q86UV5 (Q86UV5 whole entry, looked up): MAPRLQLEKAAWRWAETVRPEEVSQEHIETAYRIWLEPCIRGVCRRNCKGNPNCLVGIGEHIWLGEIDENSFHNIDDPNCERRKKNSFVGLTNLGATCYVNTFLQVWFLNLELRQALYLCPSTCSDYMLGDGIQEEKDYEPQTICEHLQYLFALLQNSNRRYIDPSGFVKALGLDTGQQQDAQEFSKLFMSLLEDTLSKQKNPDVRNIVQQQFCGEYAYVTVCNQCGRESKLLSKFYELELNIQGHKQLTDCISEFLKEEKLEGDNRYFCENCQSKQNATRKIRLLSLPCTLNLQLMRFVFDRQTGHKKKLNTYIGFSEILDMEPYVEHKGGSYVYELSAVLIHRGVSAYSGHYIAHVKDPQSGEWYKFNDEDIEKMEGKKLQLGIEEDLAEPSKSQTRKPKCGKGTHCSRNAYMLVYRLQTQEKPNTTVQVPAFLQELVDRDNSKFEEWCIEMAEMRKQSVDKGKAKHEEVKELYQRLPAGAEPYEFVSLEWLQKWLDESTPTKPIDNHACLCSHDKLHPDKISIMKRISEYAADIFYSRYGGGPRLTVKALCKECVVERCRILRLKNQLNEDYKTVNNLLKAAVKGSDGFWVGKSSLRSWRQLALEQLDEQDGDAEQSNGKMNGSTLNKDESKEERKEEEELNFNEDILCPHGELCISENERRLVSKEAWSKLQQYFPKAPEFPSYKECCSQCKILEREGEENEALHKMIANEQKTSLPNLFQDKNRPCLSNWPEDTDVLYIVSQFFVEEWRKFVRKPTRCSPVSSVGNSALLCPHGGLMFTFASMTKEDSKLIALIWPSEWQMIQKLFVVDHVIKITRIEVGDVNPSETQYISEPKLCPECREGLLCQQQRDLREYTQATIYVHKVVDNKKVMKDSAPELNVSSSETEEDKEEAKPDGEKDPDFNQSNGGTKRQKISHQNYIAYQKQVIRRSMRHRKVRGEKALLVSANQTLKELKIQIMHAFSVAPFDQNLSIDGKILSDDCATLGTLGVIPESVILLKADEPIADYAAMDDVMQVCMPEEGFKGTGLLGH
log2 fold change (ibrutinib): -0.07
log2 fold change [3]: -0.246
log2 fold change [5]: 0.05
log2 fold change [6]: -0.096
log2 fold change [10]: -0.232
log2 fold change (givinostat): 0.237
log2 fold change (barasertib): 0.252

UBAP2L (UniProt F8W726)
log2 fold change (ibrutinib): 0.017
log2 fold change [3]: -0.002
log2 fold change [5]: 0.145
log2 fold change [11]: 0.136
log2 fold change [8]: -0.093
log2 fold change [9]: 0.004
log2 fold change [10]: 0.014
log2 fold change (givinostat): -0.067
log2 fold change (barasertib): -0.058

TTC26
log2 fold change (ibrutinib): 0.035
log2 fold change (ralimetinib): 0.204
log2 fold change [4]: -0.211
log2 fold change [11]: 0.062
log2 fold change [7]: 0.116
log2 fold change (vemurafenib): -0.598 (active)
log2 fold change (barasertib): -0.139

TRIM23 (UniProt P36406)
Sequence of UniProt P36406 (P36406 whole entry, looked up): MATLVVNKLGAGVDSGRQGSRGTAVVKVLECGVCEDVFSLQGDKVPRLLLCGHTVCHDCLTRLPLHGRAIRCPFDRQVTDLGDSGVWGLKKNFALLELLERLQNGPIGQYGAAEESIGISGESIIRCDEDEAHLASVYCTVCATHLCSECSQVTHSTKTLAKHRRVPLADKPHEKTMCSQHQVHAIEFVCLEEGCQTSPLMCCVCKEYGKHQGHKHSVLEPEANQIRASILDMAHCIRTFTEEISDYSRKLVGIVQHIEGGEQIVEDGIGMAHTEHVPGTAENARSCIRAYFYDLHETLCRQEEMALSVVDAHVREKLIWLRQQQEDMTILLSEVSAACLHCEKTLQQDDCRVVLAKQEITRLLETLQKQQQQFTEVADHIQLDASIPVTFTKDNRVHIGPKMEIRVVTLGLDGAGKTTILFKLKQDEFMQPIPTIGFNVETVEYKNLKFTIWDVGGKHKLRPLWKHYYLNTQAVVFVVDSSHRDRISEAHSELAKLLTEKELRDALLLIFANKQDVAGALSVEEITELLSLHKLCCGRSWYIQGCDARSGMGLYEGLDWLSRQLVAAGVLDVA
log2 fold change (IRAK-1-4 Inhibitor I): 0.064
log2 fold change (ibrutinib): 0.072
log2 fold change (ralimetinib): -0.034
log2 fold change [3]: 0.146
log2 fold change [4]: -0.019
log2 fold change (pinometostat): -0.024
log2 fold change [5]: -0.044
log2 fold change [11]: 0.242
log2 fold change [6]: -0.025
log2 fold change [7]: -0.008
log2 fold change [12]: 0.036
log2 fold change (vemurafenib): -0.022
log2 fold change [10]: 0.055
log2 fold change (givinostat): 0.027
log2 fold change (barasertib): 0.021

WARS1 (UniProt G3V3P2)
log2 fold change (ibrutinib): -0.036
log2 fold change [6]: -0.055
log2 fold change (barasertib): -0.255

TSPAN13 (UniProt O95857)
Sequence of UniProt O95857 (O95857 whole entry, looked up): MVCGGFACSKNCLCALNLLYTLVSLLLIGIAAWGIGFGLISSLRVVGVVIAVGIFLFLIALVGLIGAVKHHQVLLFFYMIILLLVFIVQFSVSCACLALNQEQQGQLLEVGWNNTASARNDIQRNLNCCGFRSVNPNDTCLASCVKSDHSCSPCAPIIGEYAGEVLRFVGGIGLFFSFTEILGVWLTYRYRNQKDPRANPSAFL
log2 fold change (ibrutinib): 0.175
log2 fold change (ralimetinib): -0.149
log2 fold change [2]: 0.151
log2 fold change [3]: -0.198
log2 fold change [4]: 0.018
log2 fold change [5]: 0.113
log2 fold change [11]: 0.065
log2 fold change [6]: 0.111
log2 fold change [7]: -0.078
log2 fold change [8]: 0.161
log2 fold change (Nexturastat A): -0.061
log2 fold change (vemurafenib): 0.103
log2 fold change [9]: -0.08
log2 fold change [10]: -0.113
log2 fold change (givinostat): -0.063
log2 fold change (barasertib): -0.041

WARS1 (UniProt G3V227)
log2 fold change (ibrutinib): 0.03
log2 fold change [1]: -0.022
log2 fold change [2]: 0.259
log2 fold change [11]: -0.048
log2 fold change (Nexturastat A): 0.459
log2 fold change (vemurafenib): -0.455
log2 fold change (barasertib): 0.004

TXNRD1 isoform 7 (UniProt Q16881)
Sequence of UniProt Q16881 (Q16881 whole entry, looked up): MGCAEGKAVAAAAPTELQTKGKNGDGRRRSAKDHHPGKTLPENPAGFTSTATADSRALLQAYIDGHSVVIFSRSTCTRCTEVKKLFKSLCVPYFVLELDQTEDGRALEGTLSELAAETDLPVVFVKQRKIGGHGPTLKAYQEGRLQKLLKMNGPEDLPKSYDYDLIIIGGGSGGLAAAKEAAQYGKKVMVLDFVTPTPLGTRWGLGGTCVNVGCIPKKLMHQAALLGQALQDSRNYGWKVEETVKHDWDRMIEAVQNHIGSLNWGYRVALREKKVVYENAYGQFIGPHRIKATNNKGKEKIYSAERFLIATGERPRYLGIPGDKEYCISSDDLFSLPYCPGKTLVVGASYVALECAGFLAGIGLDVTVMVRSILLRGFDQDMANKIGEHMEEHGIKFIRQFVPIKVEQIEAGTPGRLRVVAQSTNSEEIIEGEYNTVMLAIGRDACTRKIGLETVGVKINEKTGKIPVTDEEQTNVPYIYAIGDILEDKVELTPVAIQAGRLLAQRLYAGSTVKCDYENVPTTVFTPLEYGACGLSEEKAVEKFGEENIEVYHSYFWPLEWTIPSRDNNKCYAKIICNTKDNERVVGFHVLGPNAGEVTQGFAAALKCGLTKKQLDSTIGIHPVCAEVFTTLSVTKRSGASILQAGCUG
log2 fold change (ibrutinib): -0.209
log2 fold change [2]: -0.069
log2 fold change [3]: -0.01
log2 fold change [6]: -0.567
log2 fold change [8]: -0.037
log2 fold change (Nexturastat A): 0.221
log2 fold change (vemurafenib): -0.123
log2 fold change [9]: 0.049
log2 fold change (givinostat): 0.403
log2 fold change (barasertib): 0.041

WARS1 (UniProt G3V339)
log2 fold change [2]: 0.044
log2 fold change (Nexturastat A): 0.188
